Test results as given in PubChem BioAssay (NCI).
About 83,000 compounds went through this panel and 20% of them were active in at least one assay; those are over-represented in the sample as a whole.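 Testing used 96-well plates and a 48-hour single-concentration exposure. Example: -40 means 40% of the starting cells died.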 A number with no mark means an inactive call. Active and inactive are the calls of the source. The calls were made as follows: active = growth percent below 10; inactive = the rest.

Tests used:
Assay in all cases: NCI-60 one-dose screen, 48 h (100 = growth as untreated, 0 = no growth, -100 = all killed)
Conditions in all cases: 10 µM unless noted
SK-MEL-2 melanoma = test system: SK-MEL-2 melanoma
EKVX NSCLC = test system: EKVX NSCLC
SN12C renal = test system: SN12C renal
UO-31 renal = test system: UO-31 renal
TK-10 renal = test system: TK-10 renal
ACHN renal = test system: ACHN renal
CAKI-1 renal = test system: CAKI-1 renal
A498 renal = test system: A498 renal
CCRF-CEM leukemia = test system: CCRF-CEM leukemia
MOLT-4 leukemia = test system: MOLT-4 leukemia
SR leukemia = test system: SR leukemia
RPMI-8226 leukemia = test system: RPMI-8226 leukemia
OVCAR-8 ovarian = test system: OVCAR-8 ovarian
OVCAR-5 ovarian = test system: OVCAR-5 ovarian
OVCAR-4 ovarian = test system: OVCAR-4 ovarian
IGROV1 ovarian = test system: IGROV1 ovarian
OVCAR-3 ovarian = test system: OVCAR-3 ovarian
HS 578T breast = test system: HS 578T breast
NCI/ADR-RES ovarian = test system: NCI/ADR-RES ovarian
SK-OV-3 ovarian = test system: SK-OV-3 ovarian

Structure (SMILES)	growth (SK-MEL-2 melanoma)	growth (EKVX NSCLC)	growth (SN12C renal)	growth (UO-31 renal)	growth (TK-10 renal)	growth (ACHN renal)	growth (CAKI-1 renal)	growth (A498 renal)	growth (CCRF-CEM leukemia)	growth (MOLT-4 leukemia)	growth (SR leukemia)	growth (RPMI-8226 leukemia)	growth (OVCAR-8 ovarian)	growth (OVCAR-5 ovarian)	growth (OVCAR-4 ovarian)	growth (IGROV1 ovarian)	growth (OVCAR-3 ovarian)	growth (HS 578T breast)	growth (NCI/ADR-RES ovarian)	growth (SK-OV-3 ovarian)
COc1cc2c(O)n(CCCn3ccnc3)c3c4cnc5cccc(c(=O)c3c2cc1OC)c54	71%	49.6%	19.2%	64.7%	92.7%	27.2%	66.4%	21.5%	11%	4.13% (active)	25%	19.4%	35.3%	83.1%	50.9%	46.2%	44.7%	73.8%	98.3%	
CN1CCN(C2=C(Cl)C(=O)c3ccccc3C2=O)CC1	45.8%	89.3%	79.1%	75.4%	93.5%	82.9%	77%	88.6%	75.5%	79.7%	24.3%		67.1%	119%	84%	60.7%		27.8%	69.8%	102%
O=C(O)c1ccccc1C(=O)Nc1ccc(Cl)cc1	102%	96.2%	102%	84.6%	93.3%	94.9%	74.1%	108%	110%	71.2%	80.4%		87.7%	103%	110%	102%	110%	132%	104%	109%
CCN(CC)CCOc1ccc(/C(=C(\C)c2ccc(OC)c(F)c2)c2ccc(Cl)cc2)cc1	95.9%	96.5%	83.5%	75.6%	82.6%	89.8%	67.2%	102%	60.2%	70.8%	29.8%		76.7%	72.9%	73.1%	72.2%	89%	70%	82.3%	91.1%
COc1cccc(/C=C2\COc3ccc(O)cc3C2=O)c1OC	96.4%	92.8%	44.4%	58.6%	89.3%	54.6%	63.4%	90.7%	2.69% (active)	32.9%	5.49% (active)		69%	89.7%	92.5%	67.5%	41.2%	73%	63.2%	92.9%
Nc1ccc2c(S(=O)(=O)O)ccc(S(=O)(=O)O)c2c1	103%	103%	95.3%	81.6%	108%	96.4%	95.6%	116%	56.5%	80.3%	83.4%	95.7%	91.6%		99.9%	82.5%	117%			95.6%
COc1ccc(/C=C2\COc3ccc(O)cc3C2=O)c(OC)c1	55.9%	70.5%	52.7%	74.9%	91.9%	85.2%	59.3%	92.4%	4.96% (active)	36.8%	19.5%		63.3%	94.3%	96.1%	67.3%	27%	66%	33%	58%
C=C1C(=O)O[C@H]2[C@H]1CC/C(COC(=O)/C=C\C(=O)NCc1ccc(Cn3c(=O)sn(CCCC)c3=O)cc1)=C\CC[C@@]1(C)O[C@@H]21	-54.2% (active)	-48% (active)	-93% (active)	-100% (active)	-76.9% (active)	-100% (active)	-78.8% (active)	11.2%	-26.1% (active)	-17.4% (active)	-24.7% (active)		2.61% (active)	-78.9% (active)	-81.8% (active)	-100% (active)	-80.5% (active)	-20.4% (active)	-9.25% (active)	55.7%
CC12CC(C#N)CCC1O2 (stereo not drawn)	116%	120%	105%	96%	119%	101%	111%	121%	92.4%	96.2%	98.9%	106%	105%	105%		99.2%	117%	105%	115%	115%
COc1cc(C(=O)/C=C/c2c(-c3ccc(F)cc3)nc3ncccn23)cc(OC)c1OC	30.1%	52.3%	60.8%	35.7%	78.2%	47%	16.2%	69.9%	18.9%	50.7%	9.6% (active)	11.3%	48.3%		46.5%	47.8%	19.1%			63.9%
CC1(C)N=C(N)N=C(N)N1c1ccc(Cl)c(Cl)c1	64.6%	52.5%	27.1%	48.3%	48.5%	28.4%	60.8%	99.1%	32%	34.6%	39.5%	48.2%	28.7%		54.5%	41.2%	53%			39.5%
Cc1nc(Nc2ccc(N)cc2)c2ccccc2n1	101%	101%	93.1%	81.4%	110%	80.1%	91.2%	97.3%	86.2%	100%	56.8%		95.3%	100%	91.2%	92.7%	101%	104%	93.6%	113%
O=C1CC(c2ccc3c(c2)OCO3)Nc2cc3c(cc21)OCO3 (stereo not drawn)	11.7%	36.2%	22.7%	52.6%	34.6%	45.8%	43.4%	-17.4% (active)	9.73% (active)	26%	7.67% (active)	16.5%	12.7%	44.7%	49.9%	50.4%	-5.26% (active)	19.5%	13.5%	
COc1ccc(/C(C)=C(\c2ccc(Cl)cc2)c2ccc(OCCN3CCCC3)cc2)cc1F	59.9%	47%	51.6%	28.9%	62%	50.9%	22%	68%	31.2%	-5.27% (active)	-22.6% (active)		48.7%	46.6%	32.3%	38.1%	35.2%	30%	51.6%	58.6%
CCOC(=O)c1c2c(c(C)n1C)-c1nn(Cc3ccc(OC)cc3)cc1CC2	111%	79.6%	92.5%	91.3%	206%	91.9%	85.2%	98.7%	82.9%	69.4%	71.2%	77.8%	100%		71.2%	111%	108%			109%
COc1cc(/C=C/C(=O)c2cccc(-n3cc(-c4ccccc4)[nH]c3=O)c2)cc(OC)c1OC	-64.5% (active)	17%	10.4%	-45.2% (active)	-5.4% (active)	-64.9% (active)	12.2%	33.2%	3.61% (active)	-12.6% (active)	-15.9% (active)	-39.4% (active)	12.5%		-7.54% (active)	-23.8% (active)	6.35% (active)			4.74% (active)
